Test results published in the supplement of paper PMC8975748.
Structures can show the parent of a compound that is named as a salt.

test system: Saccharomyces cerevisiae BY4741 SeMeCo community; test: z-score of subpopulation abundance vs DMSO median, subpopulation auxotrophic for U; higher = larger share of this subpopulation than in DMSO controls; settings: 10 µM; 24 h; SM minimal medium; subpopulation (auxotrophy): U
Summary of the method: (§1)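 A Saccharomyces cerevisiae BY4741 community carried four plasmids, each restoring one auxotrophy and encoding a distinct fluorescent protein. It was pre-grown overnight to OD600 1.0, diluted to 0.3, and 70 µl was added to 384-well plates acoustically predosed with library drugs (10 µM final), then grown 24 h in minimal SM medium. Cells were paraformaldehyde-fixed and imaged by automated confocal microscopy, with single-auxotroph fluorescent strains setting thresholds and autofluorescence correction. Each subpopulation's abundance was scored as a z-score against the vehicle-well median.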

| SMILES | z-score of subpopulation abundance |
| --- | --- |
| COC1C(O)CC(=O)OC(C)CC=CC=CC(OC2CCC(N(C)C)C(C)O2)C(C)CC(CC=O)C1OC1OC(C)C(OC2CC(C)(O)C(O)C(C)O2)C(N(C)C)C1O (stereo not drawn) [Spiramycin] | 0.01 |
| CC(C)(O/N=C(\C(=O)N[C@@H]1C(=O)N2C(C(=O)[O-])=C(C[n+]3ccccc3)CS[C@H]12)c1csc(N)n1)C(=O)O [Ceftazidime] | -0.24 |
| COCCCN1CCC(NC(=O)c2cc(Cl)c(N)c3c2OCC3)CC1 [Prucalopride] | 0.73 |
| CCOc1cc(NC(C)=O)ccc1C(=O)OC [Ethopabate] | -0.35 |
| CCCSc1ccc2[nH]c(NC(=O)OC)nc2c1 [Albendazole] | 0.62 |
| COc1ccnc(C[S+]([O-])c2nc3cc(OC(F)F)ccc3[nH]2)c1OC (stereo not drawn) [Pantoprazole sodium] | -0.3 |
| CCOC(=O)C1=C(COCCN)NC(C)=C(C(=O)OC)C1c1ccccc1Cl (stereo not drawn) [Amlodipine Besylate] | -6.89 |
| CC(C)(C)C(=O)C(Oc1ccc(Cl)cc1)n1ccnc1 (stereo not drawn) [Climbazole] | -1.3 |
| COc1ccc2[nH]c([S+]([O-])Cc3ncc(C)c(OC)c3C)nc2c1 (stereo not drawn) [Omeprazole] | -1.23 |
| O=c1ccn(C2CC(O)C(CO)O2)c(=O)[nH]1 (stereo not drawn) [2-deoxyuridine] | -1.16 |
| NC12CC3CC(CC(C3)C1)C2 [Amantadine HCl] | 0.19 |
| O=C1c2cccc3c2[C@H](CCC3)CN1[C@@H]1CN2CCC1CC2 [Palonosetron HCl] | 0.17 |
| CCCOc1ccc2[nH]c(NC(=O)OC)nc2c1 [Oxibendazole] | 0.5 |
| C[C@]12CC[C@@H]3c4ccc(O)cc4CC[C@H]3[C@@H]1CC[C@@H]2OC(=O)CCC1CCCC1 [Estradiol Cypionate] | 0.71 |
| COc1ccc2c(c1)c(CC(=O)O)c(C)n2C(=O)c1ccc(Cl)cc1 [Indomethacin] | 0.52 |
| O=C(O)Cc1ccccc1Nc1c(Cl)cccc1Cl [Diclofenac Diethylamine] | -1.34 |
| Clc1ccccc1C(c1ccccc1)(c1ccccc1)n1ccnc1 [Clotrimazole] | -0.04 |
| C[C@@H](O)[C@H]1C(=O)N2C(C(=O)OCOC(=O)C(C)(C)C)=C(SC3CN(C4=NCCS4)C3)[C@H](C)[C@H]12 [Tebipenem Pivoxil] | 0.02 |
| COC(=O)C1=C(C)NC(C)=C(C(=O)OCC(C)C)C1c1ccccc1[N+](=O)[O-] (stereo not drawn) [Nisoldipine] | -0.48 |
| NC(=O)Cc1cccc(C(=O)c2ccccc2)c1N [Nepafenac] | -1.24 |
| CN1C2CCCC1CC(NC(=O)c1nn(C)c3ccccc13)C2 (stereo not drawn) [Granisetron] | 0.07 |
| CN(C)C[C@@H]1CCn2cc(c3ccccc32)C2=C(C(=O)NC2=O)c2cn(c3ccccc23)CCO1 | 0.49 |
| Cc1ccc(Sc2ccccc2N2CCNCC2)c(C)c1 | -0.43 |
| CN(C)CCCN1c2ccccc2Sc2ccccc21 [Promazine hydrochloride] | 0.34 |
| CN(C)CCn1nnnc1SCC1=C(C(=O)O)N2C(=O)[C@@H](NC(=O)Cc3csc(N)n3)[C@H]2SC1 [Cefotiam hydrochloride] | -0.08 |
| CN(C)CC(c1ccc(O)cc1)C1(O)CCCCC1 (stereo not drawn) [Desvenlafaxine] | 0.57 |
| Cc1ncc([N+](=O)[O-])n1CCOC(=O)c1ccccc1 [Metronidazole Benzoate] | -0.16 |
| O=C1C(CC[S+]([O-])c2ccccc2)C(=O)N(c2ccccc2)N1c1ccccc1 (racemic) [(+/-)-Sulfinpyrazone] | -0.3 |

test system: Saccharomyces cerevisiae BY4741 SeMeCo community; test: z-score of subpopulation abundance vs DMSO median, subpopulation auxotrophic for H; higher = larger share of this subpopulation than in DMSO controls; settings: 10 µM; 24 h; SM minimal medium; subpopulation (auxotrophy): H
Summary of the method: as §1

| SMILES | z-score of subpopulation abundance |
| --- | --- |
| CCCCCOc1ccc(-c2ccc(-c3ccc(C(=O)N[C@H]4C[C@@H](O)[C@@H](O)NC(=O)[C@@H]5[C@@H](O)[C@@H](C)CN5C(=O)[C@H]([C@@H](C)O)NC(=O)[C@H]([C@H](O)[C@@H](O)c5ccc(O)cc5)NC(=O)[C@@H]5C[C@@H](O)CN5C(=O)[C@H]([C@@H](C)O)NC4=O)cc3)cc2)cc1 | 25 |
| O=C(O)c1cc(-c2ccc(F)cc2F)ccc1O [Diflunisal] | -1.33 |
| C[C@@H]1[C@H](O)[C@@H](C)/C=C/C=C/C=C/C=C/C=C/C=C/C=C/[C@H](O[C@@H]2O[C@H](C)[C@@H](O)[C@H](N)[C@@H]2O)C[C@@H]2O[C@](O)(C[C@@H](O)C[C@@H](O)[C@H](O)CC[C@@H](O)C[C@@H](O)CC(=O)O[C@H]1C)C[C@H](O)[C@H]2C(=O)O [Amphotericin B] | -5.04 |
| CO/N=C(\C(=O)N[C@@H]1C(=O)N2C(C(=O)O)=CCS[C@H]12)c1csc(N)n1 [Ceftizoxime sodium] | -1.54 |
| COC1C(O)CC(=O)OC(C)CC=CC=CC(OC2CCC(N(C)C)C(C)O2)C(C)CC(CC=O)C1OC1OC(C)C(OC2CC(C)(O)C(O)C(C)O2)C(N(C)C)C1O (stereo not drawn) [Spiramycin] | -0.16 |
| CC(C)(O/N=C(\C(=O)N[C@@H]1C(=O)N2C(C(=O)[O-])=C(C[n+]3ccccc3)CS[C@H]12)c1csc(N)n1)C(=O)O [Ceftazidime] | 0.63 |
| C[C@@H]1C/C=C/C=C/C=C/C=C/[C@H](O[C@@H]2O[C@H](C)[C@@H](O)[C@H](N)[C@@H]2O)C[C@@H]2O[C@](O)(C[C@@H](O)C[C@H]3O[C@@H]3/C=C/C(=O)O1)C[C@H](O)[C@H]2C(=O)O [Natamycin] | 12.5 |
| COCCCN1CCC(NC(=O)c2cc(Cl)c(N)c3c2OCC3)CC1 [Prucalopride] | -0.52 |
| CCOc1cc(NC(C)=O)ccc1C(=O)OC [Ethopabate] | -0.59 |
| CCCSc1ccc2[nH]c(NC(=O)OC)nc2c1 [Albendazole] | -0.51 |
| CN(C)CCN1C(=O)c2cccc3cc(N)cc(c23)C1=O [Amonafide] | 0.02 |
| COc1ccnc(C[S+]([O-])c2nc3cc(OC(F)F)ccc3[nH]2)c1OC (stereo not drawn) [Pantoprazole sodium] | 0.86 |
| CCOC(=O)C1=C(COCCN)NC(C)=C(C(=O)OC)C1c1ccccc1Cl (stereo not drawn) [Amlodipine Besylate] | 3.81 |
| CC(C)(C)C(=O)C(Oc1ccc(Cl)cc1)n1ccnc1 (stereo not drawn) [Climbazole] | 2.84 |
| COc1cc(N)c(Cl)cc1C(=O)NC1CCN(CCCOc2ccc(F)cc2)CC1OC (stereo not drawn) [Cisapride] | -0.08 |
| O=c1ccn(C2CC(O)C(CO)O2)c(=O)[nH]1 (stereo not drawn) [2-deoxyuridine] | 0.07 |
| NC12CC3CC(CC(C3)C1)C2 [Amantadine HCl] | -0.11 |
| CO/N=C(\C(=O)N[C@@H]1C(=O)N2C(C(=O)OCOC(=O)C(C)(C)C)=C(/C=C\c3scnc3C)CS[C@H]12)c1csc(N)n1 [Cefditoren Pivoxil] | 0.56 |

| SMILES | z-score of subpopulation abundance |
| --- | --- |
| O=C1c2cccc3c2[C@H](CCC3)CN1[C@@H]1CN2CCC1CC2 [Palonosetron HCl] | -0.32 |
| CCCOc1ccc2[nH]c(NC(=O)OC)nc2c1 [Oxibendazole] | 0.1 |
| C[C@]12CC[C@@H]3c4ccc(O)cc4CC[C@H]3[C@@H]1CC[C@@H]2OC(=O)CCC1CCCC1 [Estradiol Cypionate] | -0.04 |
| COc1ccc2c(c1)c(CC(=O)O)c(C)n2C(=O)c1ccc(Cl)cc1 [Indomethacin] | -0.68 |
| O=C(O)Cc1ccccc1Nc1c(Cl)cccc1Cl [Diclofenac Diethylamine] | -1.31 |
| Clc1ccccc1C(c1ccccc1)(c1ccccc1)n1ccnc1 [Clotrimazole] | 6.9 |
| C[C@@H](O)[C@H]1C(=O)N2C(C(=O)OCOC(=O)C(C)(C)C)=C(SC3CN(C4=NCCS4)C3)[C@H](C)[C@H]12 [Tebipenem Pivoxil] | -0.29 |
| COC(=O)C1=C(C)NC(C)=C(C(=O)OCC(C)C)C1c1ccccc1[N+](=O)[O-] (stereo not drawn) [Nisoldipine] | 0.84 |
| NC(=O)Cc1cccc(C(=O)c2ccccc2)c1N [Nepafenac] | -0.38 |
| CN1C2CCCC1CC(NC(=O)c1nn(C)c3ccccc13)C2 (stereo not drawn) [Granisetron] | -1.03 |
| Cc1ccc(-c2ncc(Cl)cc2-c2ccc(S(C)(=O)=O)cc2)cn1 [Etoricoxib] | -0.35 |
| Cc1ccc(Sc2ccccc2N2CCNCC2)c(C)c1 | -0.02 |
| CN(C)CCCN1c2ccccc2Sc2ccccc21 [Promazine hydrochloride] | -0.82 |
| CN(C)CCn1nnnc1SCC1=C(C(=O)O)N2C(=O)[C@@H](NC(=O)Cc3csc(N)n3)[C@H]2SC1 [Cefotiam hydrochloride] | 1.72 |
| CN(C)CC(c1ccc(O)cc1)C1(O)CCCCC1 (stereo not drawn) [Desvenlafaxine] | -0.84 |
| Cc1ncc([N+](=O)[O-])n1CCOC(=O)c1ccccc1 [Metronidazole Benzoate] | -1.17 |
| O=C1C(CC[S+]([O-])c2ccccc2)C(=O)N(c2ccccc2)N1c1ccccc1 (racemic) [(+/-)-Sulfinpyrazone] | -0.21 |
